This passage reports outcome and AC50 results from PubChem BioAssay (EPA / NIEHS).

In assay [1] the target is human Retinoic Acid Receptor gamma (RARg), RARG (gene 5916) (UniProt P13631). The assay is described as follows: ATG_RARg_TRANS: Attagene TRANS-FACTORIAL HepG2 Assay for human Retinoic Acid Receptor gamma (RARg) (AID 2283009). The gist of the method: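 HepG2, RARg-GAL4 TRANS system, 24 h exposure; reporter mRNA by RT-PCR + CE fluorescence; increase over DMSO.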
Read-out in assay [2]: Vascular cell adhesion molecule 1 (VCAM1), VCAM1 (gene 7412)
Kind of assay: BSK_MyoF_VCAM1: BioMAP Diversity Plus: MyoF Assay for Vascular cell adhesion molecule 1 (VCAM1) Biomarker Activity (AID 2284231; active = hit-call score of the fitted dose curve at least 0.9, where 1 is the maximum; inactive = score below 0.9). The settings on record: primary human lung fibroblasts. The procedure, abridged: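 Steps: fibroblasts from human lung exposed to compound; biomarker quantified by ELISA at 24 h; values analysed for upward change over the DMSO baseline.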

Read-out in assay [3]: Plasminogen activator inhibitor-1 (PAI1), SERPINE1 (gene 5054)
Kind of assay: BSK_MyoF_PAI1: BioMAP Diversity Plus: MyoF Assay for Plasminogen activator inhibitor-1 (PAI1) Biomarker Activity (AID 2284256; active = hit-call score of the fitted dose curve at least 0.9, where 1 is the maximum; inactive = score below 0.9;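 as to outcome: PAI-1 protein level measured by ELISA in fibroblast cultures; PAI-1 read 24 h after compound addition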). The following applies: primary human lung fibroblasts. The procedure, abridged:
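Activity reflects increased PAI-1, determined by ELISA and compared with DMSO, in human lung fibroblasts treated for 24 h.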

Assay [4] is described as follows: BSK_MyoF_SRB: Viability Assessment in the BioMAP Diversity Plus: MyoF Assay (AID 2284267; active = hit-call score of the fitted dose curve at least 0.9, where 1 is the maximum; inactive = score below 0.9;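 also: total protein by SRB absorbance in parallel cultures as cytotoxicity measure; cells assessed 24 h after compound addition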). The following applies: primary human lung fibroblasts. The procedure, abridged:
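Cytotoxicity in primary human lung fibroblasts is gauged by SRB total-protein staining 24 h after dosing, with DMSO as the negative control.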

Read-out in assay [5]: Matrix Metallopeptidase 1 (MMP1), MMP1 (gene 4312)
Kind of assay: BSK_MyoF_MMP1: BioMAP Diversity Plus: MyoF Assay for Matrix Metallopeptidase 1 (MMP1) Biomarker Activity (AID 2284268; active = hit-call score of the fitted dose curve at least 0.9, where 1 is the maximum; inactive = score below 0.9). The settings on record: primary human lung fibroblasts. The procedure, abridged:
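MMP1 measured by ELISA 24 h after dosing primary human lung fibroblasts; cytotoxicity checked in parallel cultures by sulforhodamine B total-protein staining read at 560 nm.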

In assay [6] the target is human Ephrin type-A Receptor 1 (EphA1), EPHA1 (gene 2041) (UniProt P21709). The assay is described as follows: NVS_ENZ_hEphA1: NovaScreen (NVS) Enzymatic Assay for human Ephrin type-A Receptor 1 (EphA1) (AID 2283158).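 Also: activity is signal loss versus DMSO meaning EphA1 kinase inhibition.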 The gist of the method: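 Biochemical kinase assay run cell-free; 1 h incubation; readout is fluorescence with mobility-shift separation of product. Concentration-response up to 50 uM for actives from a 25 uM screen.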
Sequence of human Ephrin type-A Receptor 1 (EphA1), EPHA1 (gene 2041) (P21709 whole entry, looked up): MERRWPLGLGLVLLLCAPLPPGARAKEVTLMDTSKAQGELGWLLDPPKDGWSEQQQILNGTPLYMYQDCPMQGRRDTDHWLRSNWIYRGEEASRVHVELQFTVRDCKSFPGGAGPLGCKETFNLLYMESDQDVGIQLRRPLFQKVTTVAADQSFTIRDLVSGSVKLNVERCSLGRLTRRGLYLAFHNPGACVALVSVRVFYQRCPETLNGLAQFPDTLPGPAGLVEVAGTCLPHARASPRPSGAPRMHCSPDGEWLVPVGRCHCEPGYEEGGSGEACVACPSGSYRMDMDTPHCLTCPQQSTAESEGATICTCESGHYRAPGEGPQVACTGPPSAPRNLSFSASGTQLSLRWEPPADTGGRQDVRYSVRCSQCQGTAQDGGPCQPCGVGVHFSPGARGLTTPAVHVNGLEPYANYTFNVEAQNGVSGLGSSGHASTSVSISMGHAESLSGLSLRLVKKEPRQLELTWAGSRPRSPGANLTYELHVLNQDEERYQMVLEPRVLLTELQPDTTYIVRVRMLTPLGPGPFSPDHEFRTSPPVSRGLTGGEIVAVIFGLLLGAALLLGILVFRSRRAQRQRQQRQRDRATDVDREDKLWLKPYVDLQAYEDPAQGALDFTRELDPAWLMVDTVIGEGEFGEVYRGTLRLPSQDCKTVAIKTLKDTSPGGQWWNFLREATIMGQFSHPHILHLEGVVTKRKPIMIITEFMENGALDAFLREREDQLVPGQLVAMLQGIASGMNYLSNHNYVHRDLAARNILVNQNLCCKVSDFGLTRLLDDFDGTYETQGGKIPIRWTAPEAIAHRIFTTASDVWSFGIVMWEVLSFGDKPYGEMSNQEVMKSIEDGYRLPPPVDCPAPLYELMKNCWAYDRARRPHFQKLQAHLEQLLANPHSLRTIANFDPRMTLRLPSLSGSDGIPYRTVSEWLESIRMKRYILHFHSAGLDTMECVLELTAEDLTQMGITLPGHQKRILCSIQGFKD

Assay [7] is described as follows: TOX21_PR_BLA_Followup_Antagonist_viability: Viability Assessment in the Tox21 HEK293 Progesterone Receptor (PR) Antagonism Beta-lactamase Follow-Up Assay (AID 2283936).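 Also: hits lower the luminescence signal meaning cytotoxicity.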 The gist of the method:
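PR-UAS-bla HEK293T cells (3,000/well, 2% charcoal-stripped FBS) given compound plus R5020 agonist, 16 h at 37C. CellTiter-Glo added after bla read, 30 min at room temperature; luminescence loss indicates cytotoxicity.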

Assay [8] is described as follows: TOX21_PR_LUC_Followup_Antagonist_viability: Viability Assessment in the Tox21 HEK293 Progesterone Receptor (PR) Antagonism Luciferase Follow-Up Assay (AID 2283940). The gist of the method:
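Cellular ATP, measured with luciferase-coupled CellTiter-Glo, served as the viability endpoint after HEK293-PR-A-luc cells were exposed to test compounds for 16 h at 37C.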

A short description of assay [9]: TOX21_PR_LUC_Followup_Agonist_viability: Viability Assessment in the Tox21 HEK293 Progesterone Receptor (PR) Agonism Luciferase Follow-Up Assay (AID 2283941).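 Also: loss of signal means cytotoxicity so actives lower viability.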 The gist of the method:
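Luminescent ATP quantitation (CellTiter-Glo) serves as the read-out; a drop flags cytotoxic compounds. Cells are HEK293-PR-A-luc grown in 10% charcoal-stripped FBS, plated 3,000/well, and exposed to compound for 16 h.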

In assay [10] the target is human RAR-related Orphan Receptor gamma (RORg), RORC (gene 6097) (UniProt P51449). Kind of assay: ATG_RORg_TRANS: Attagene TRANS-FACTORIAL HepG2 Assay for human RAR-related Orphan Receptor gamma (RORg) (AID 2283011). The gist of the method: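 Activity is scored as increase in GAL4-UAS reporter mRNA over DMSO, detected by fluorescent RT-PCR and capillary electrophoresis in HepG2 cells transiently expressing a RORg-Gal4 chimera, 24 h after dosing.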
Sequence of human RAR-related Orphan Receptor gamma (RORg), RORC (gene 6097) (P51449 whole entry, looked up, the tested form may be a part): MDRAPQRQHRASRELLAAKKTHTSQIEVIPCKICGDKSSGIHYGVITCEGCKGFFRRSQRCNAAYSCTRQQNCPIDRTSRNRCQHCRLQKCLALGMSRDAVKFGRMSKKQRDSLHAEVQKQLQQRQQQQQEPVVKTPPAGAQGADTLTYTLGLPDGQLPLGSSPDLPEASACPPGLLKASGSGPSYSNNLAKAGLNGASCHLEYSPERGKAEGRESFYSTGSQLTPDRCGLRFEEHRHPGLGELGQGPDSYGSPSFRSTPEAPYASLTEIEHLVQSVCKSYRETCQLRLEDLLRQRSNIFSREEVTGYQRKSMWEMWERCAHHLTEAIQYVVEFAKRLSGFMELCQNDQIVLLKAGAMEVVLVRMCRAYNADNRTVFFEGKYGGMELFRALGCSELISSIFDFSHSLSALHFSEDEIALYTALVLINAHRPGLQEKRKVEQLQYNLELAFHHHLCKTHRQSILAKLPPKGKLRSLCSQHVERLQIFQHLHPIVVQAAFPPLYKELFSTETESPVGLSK

Assay [11] addresses bovine Estrogen Receptor (ER), ESR1 (gene 407238) (UniProt P49884). The assay is described as follows: NVS_NR_bER: NovaScreen (NVS) Nuclear Receptor Binding Assay for bovine Estrogen Receptor (ER) (AID 2283345).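 Also: actives lower the bound radioligand count which means they displace the ER ligand.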 The procedure, abridged:
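Bovine uterine membranes; tritiated or iodinated radioligand; competitive displacement; 18 h; scintillation read; DMSO negative control; 25 uM duplicates, then concentration series for actives.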

Assay [12] concerns the target Estrogen receptor (Homo sapiens) (UniProt P03372). The assay is described as follows: NVS_NR_hER: NovaScreen (NVS) Nuclear Receptor Binding Assay for human Estrogen Receptor (ER) (AID 2283348). The procedure, abridged: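 Radioligand competitive displacement binding to estrogen receptor from MCF7 extract, cell-free; 18 h after dosing, scintillation read-out. Primary screen in duplicate at 25 uM; actives followed up in concentration series; loss of signal vs DMSO.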

Assay [13] in a line: CCTE_Harrill_HTTr_CellCount_MCF7: CCTE's Cell Proliferation Assessment for the High-Throughput Transcriptomics (HTTr) Platform, Harrill Lab (AID 2284012).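 Also: count of Hoechst-stained nuclei per well by high-content imaging in MCF-7 cells; cells exposed to compound for six hours; intended direction is loss of nuclei count meaning fewer cells.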 The procedure, abridged:
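Nuclei counting (Hoechst, high content imaging) in MCF-7 after a 6 h treatment at eight concentrations. Activity fitted bidirectionally, DMSO as negative control.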

The target of assay [14] is Retinoic acid receptor RXR-alpha (Homo sapiens) (UniProt P19793). The assay is described as follows: OT_NURR1_NURR1RXRa_0480: Odyssey Thera (OT) 8-hour HEK293T Protein Complementation Assay for Nurr1/retinoid X receptor (RXR) (AID 2283385). The procedure, abridged:
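Compounds are applied to HEK293T cells carrying Nurr1 and RXRα linked to reporter fragments. After 8 h, fluorescence intensity reports heterodimer formation, with DMSO as baseline.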

Assay [15] has the same target. The assay is described as follows: OT_NURR1_NURR1RXRa_1440: Odyssey Thera (OT) 24-hour HEK293T Protein Complementation Assay for Nurr1/retinoid X receptor (RXR) (AID 2283386). The procedure, abridged: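 Measured as fluorescence from a reconstituted split reporter, this 24 h HEK293T complementation assay scores compound-induced gain of Nurr1/RXRα association relative to DMSO.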

For assay [16], the system named is Sodium/Iodide Symporter (NIS), SLC5A5 (gene 6528). Kind of assay: CPHEA_Stoker_NIS_Inhibition_RAIU: CPHEA's Radioactive Iodide Uptake (RAIU) Assay for Sodium/Iodide Symporter (NIS) Inhibition, Stoker and Laws Labs (AID 2283841). The procedure, abridged:
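Test chemicals, six concentrations from 0.001 to 100uM in 0.5% DMSO, were co-incubated with carrier-free 125I (final 329pM) on hNIS-HEK293T-EPA monolayers in pH 7.4 HEPES-buffered HBSS. Plates stood 2 hours at room temperature, then were washed cold and counted.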

A short description of assay [17]: CPHEA_Stoker_NIS_Cytotoxicity: Cytotoxicity Assessment for CPHEA's Radioactive Iodide Uptake (RAIU) Assay for Sodium/Iodide Symporter (NIS) Inhibition, Stoker and Laws Labs (AID 2283897).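 As to AC50: active means loss of ATP signal versus DMSO meaning cytotoxicity.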 The procedure, abridged: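 Viability in hNIS-HEK293T-EPA cells is scored as a drop in luciferase-detected ATP following 2-hour room-temperature exposure (0.001–100uM; triplicate wells, three cell passages), with DMSO as negative control.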

In assay [18] the target is rat Thyrotropin Releasing Hormone Receptor (TRH), Trhr (gene 25570) (UniProt Q01717). Kind of assay: NVS_GPCR_rTRH: NovaScreen (NVS) G Protein-Coupled Receptor Assay for rat Thyrotropin Releasing Hormone Receptor (TRH) (AID 2283329).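 Also: hit means lower bound tracer signal versus DMSO baseline.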 The procedure, abridged: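 Test compounds are screened at 25 uM in duplicate against radioligand binding in rat forebrain membranes, with active pairs followed up over a concentration range. Detection uses filter-based radiodetection after a 4 h exposure.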
Sequence of rat Thyrotropin Releasing Hormone Receptor (TRH), Trhr (gene 25570) (Q01717 whole entry, looked up): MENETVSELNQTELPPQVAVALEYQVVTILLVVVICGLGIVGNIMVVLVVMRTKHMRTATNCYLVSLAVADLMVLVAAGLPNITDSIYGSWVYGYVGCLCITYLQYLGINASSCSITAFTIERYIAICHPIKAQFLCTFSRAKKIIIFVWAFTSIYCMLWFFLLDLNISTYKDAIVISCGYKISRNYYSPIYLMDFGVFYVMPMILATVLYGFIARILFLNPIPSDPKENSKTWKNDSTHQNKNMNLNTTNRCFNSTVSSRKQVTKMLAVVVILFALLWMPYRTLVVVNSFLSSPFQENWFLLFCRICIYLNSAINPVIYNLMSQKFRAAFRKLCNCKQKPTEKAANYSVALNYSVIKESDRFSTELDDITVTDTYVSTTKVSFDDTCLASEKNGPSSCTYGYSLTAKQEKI

Assay [19] has as its target Estrogen receptor beta (Homo sapiens) (UniProt Q92731). The assay is described as follows: OT_ER_ERbERb_0480: Odyssey Thera (OT) 8-hour HEK293T Protein-Complementation Assay for Estrogen Receptor-beta/-beta Homodimer (AID 2283357).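 Also: active means signal gain over DMSO baseline.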 The gist of the method:
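Fluorescence intensity, nuclear for agonists and nuclear plus cytoplasmic for antagonists, was quantified by laser scanning cytometry versus vehicle after 8 h treatment. The cells were HEK293T stably carrying ER beta LBD fragment-complementation partners.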

For assay [20] the target is unchanged. The assay is described as follows: OT_ER_ERbERb_1440: Odyssey Thera (OT) 24-hour HEK293T Protein-Complementation Assay for Estrogen Receptor-beta/-beta Homodimer (AID 2283380).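 Also: scored as signal increase over DMSO baseline for both agonists and antagonists.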 The procedure, abridged: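 HEK293T cells stably expressing ER beta LBD (aa 310-547) homodimer fragment-complementation reporter, dosed 24 h. Cells formaldehyde-fixed, Draq5-stained; gain in nuclear (agonist) or nuclear plus cytoplasmic (antagonist) fluorescence versus DMSO read by laser scanning cytometry.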

Results filed as inconclusive are left out. The source made the active and inactive calls. The calls were made as follows, unless noted: active = hit-call score of the fitted dose curve at least 0.9, where 1 is the maximum; inconclusive = response in the unintended direction; inactive = score below 0.9.

Sequence of Estrogen receptor beta (Homo sapiens) (Q92731 whole entry, looked up, the tested form may be a part): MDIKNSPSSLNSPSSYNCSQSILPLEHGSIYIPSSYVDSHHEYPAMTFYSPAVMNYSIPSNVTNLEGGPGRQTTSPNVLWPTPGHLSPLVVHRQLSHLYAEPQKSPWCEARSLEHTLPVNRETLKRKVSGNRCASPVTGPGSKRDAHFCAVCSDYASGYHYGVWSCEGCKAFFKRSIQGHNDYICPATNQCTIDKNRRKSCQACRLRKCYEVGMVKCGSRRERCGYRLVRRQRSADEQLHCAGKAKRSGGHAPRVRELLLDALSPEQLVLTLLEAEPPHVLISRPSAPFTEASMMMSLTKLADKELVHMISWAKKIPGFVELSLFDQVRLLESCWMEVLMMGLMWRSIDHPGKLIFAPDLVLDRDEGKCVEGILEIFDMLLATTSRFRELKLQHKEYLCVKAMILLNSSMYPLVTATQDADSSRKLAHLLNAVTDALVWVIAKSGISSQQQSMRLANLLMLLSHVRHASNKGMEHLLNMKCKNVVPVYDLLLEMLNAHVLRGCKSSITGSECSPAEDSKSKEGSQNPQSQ
Sequence of human Retinoic Acid Receptor gamma (RARg), RARG (gene 5916) (P13631 whole entry, looked up, the tested form may be a part): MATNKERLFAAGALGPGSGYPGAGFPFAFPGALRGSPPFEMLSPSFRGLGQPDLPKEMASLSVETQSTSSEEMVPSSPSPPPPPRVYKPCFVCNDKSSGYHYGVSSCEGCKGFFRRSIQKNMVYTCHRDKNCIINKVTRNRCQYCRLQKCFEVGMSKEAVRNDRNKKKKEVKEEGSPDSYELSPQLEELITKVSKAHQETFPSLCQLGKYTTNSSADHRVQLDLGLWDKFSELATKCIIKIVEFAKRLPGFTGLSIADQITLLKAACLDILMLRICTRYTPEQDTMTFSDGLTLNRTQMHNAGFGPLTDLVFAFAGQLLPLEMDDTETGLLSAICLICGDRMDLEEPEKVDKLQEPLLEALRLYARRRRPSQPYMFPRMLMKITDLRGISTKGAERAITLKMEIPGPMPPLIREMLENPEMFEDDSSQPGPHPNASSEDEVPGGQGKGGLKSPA
Sequence of Retinoic acid receptor RXR-alpha (Homo sapiens) (P19793 whole entry, looked up, the tested form may be a part): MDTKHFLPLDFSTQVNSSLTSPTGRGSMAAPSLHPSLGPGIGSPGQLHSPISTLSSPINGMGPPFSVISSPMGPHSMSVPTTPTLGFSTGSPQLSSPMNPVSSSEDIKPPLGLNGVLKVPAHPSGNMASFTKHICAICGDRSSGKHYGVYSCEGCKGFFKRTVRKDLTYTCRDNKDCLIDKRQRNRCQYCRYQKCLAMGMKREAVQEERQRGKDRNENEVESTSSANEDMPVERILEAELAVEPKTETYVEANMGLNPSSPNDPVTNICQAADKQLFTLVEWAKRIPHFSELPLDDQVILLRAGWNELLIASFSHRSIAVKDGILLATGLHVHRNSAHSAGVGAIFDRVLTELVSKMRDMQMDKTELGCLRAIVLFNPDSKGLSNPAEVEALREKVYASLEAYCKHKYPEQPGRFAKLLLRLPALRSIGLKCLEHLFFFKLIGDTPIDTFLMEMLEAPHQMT
Sequence of bovine Estrogen Receptor (ER), ESR1 (gene 407238) (P49884 whole entry, looked up): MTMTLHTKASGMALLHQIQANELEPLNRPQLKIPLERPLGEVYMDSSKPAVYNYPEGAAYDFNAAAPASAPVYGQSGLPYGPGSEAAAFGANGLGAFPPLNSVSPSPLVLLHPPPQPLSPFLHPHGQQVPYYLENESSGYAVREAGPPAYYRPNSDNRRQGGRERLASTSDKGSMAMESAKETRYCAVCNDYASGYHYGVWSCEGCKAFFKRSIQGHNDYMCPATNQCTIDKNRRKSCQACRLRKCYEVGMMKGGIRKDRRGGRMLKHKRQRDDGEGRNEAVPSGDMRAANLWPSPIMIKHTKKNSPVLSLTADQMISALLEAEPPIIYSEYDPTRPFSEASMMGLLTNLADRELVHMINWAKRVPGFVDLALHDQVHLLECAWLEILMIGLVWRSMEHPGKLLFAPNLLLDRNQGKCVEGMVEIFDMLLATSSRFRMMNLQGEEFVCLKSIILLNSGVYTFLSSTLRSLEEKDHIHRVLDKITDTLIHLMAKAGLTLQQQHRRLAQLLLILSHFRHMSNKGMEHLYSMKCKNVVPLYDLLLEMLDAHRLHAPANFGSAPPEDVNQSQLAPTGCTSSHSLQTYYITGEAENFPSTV
Sequence of Estrogen receptor (Homo sapiens) (P03372 whole entry, looked up): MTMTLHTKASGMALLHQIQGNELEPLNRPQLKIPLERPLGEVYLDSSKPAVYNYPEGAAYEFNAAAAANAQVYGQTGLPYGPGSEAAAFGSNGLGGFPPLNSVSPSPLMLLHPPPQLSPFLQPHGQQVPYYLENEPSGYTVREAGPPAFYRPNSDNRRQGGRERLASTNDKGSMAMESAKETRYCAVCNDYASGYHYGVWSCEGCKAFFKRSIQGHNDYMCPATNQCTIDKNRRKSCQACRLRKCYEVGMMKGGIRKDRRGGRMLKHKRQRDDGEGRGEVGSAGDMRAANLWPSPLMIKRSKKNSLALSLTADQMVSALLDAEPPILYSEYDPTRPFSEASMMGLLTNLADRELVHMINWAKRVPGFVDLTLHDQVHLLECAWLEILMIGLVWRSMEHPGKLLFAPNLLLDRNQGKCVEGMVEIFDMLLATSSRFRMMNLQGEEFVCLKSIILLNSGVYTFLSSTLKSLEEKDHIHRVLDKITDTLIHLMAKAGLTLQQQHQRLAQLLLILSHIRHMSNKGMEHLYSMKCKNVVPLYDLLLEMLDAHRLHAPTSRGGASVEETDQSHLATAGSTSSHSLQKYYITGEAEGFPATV

For the compound `CC(C)C#N`, in assay [1], the result was inactive.
With `CC(C)CCCCCCCOC(=O)c1ccccc1C(=O)OCCCCCCCC(C)C`, the result in [2], in [3], in assay [4] and in assay [5] was inactive.
For `CC(=O)/C=C/c1ccccc1`, the compound was called inactive in assay [6], in assay [2], in [3], in [4] and in [5].
Consider `C[C@]12CC[C@H]3[C@@H](CC[C@@]45O[C@@H]4C(O)=C(C#N)C[C@]35C)[C@@H]1CC[C@@H]2O`, for which the compound was called inactive in assay [7], in assay [8] and in assay [9].
What is called AC50 is the concentration at which the activity in the assay is half-maximal. As for `O=C1C(Cl)=C(Cl)C(=O)C(Cl)=C1Cl`, the outcome in assay [1], in assay [10], in [6], in assay [11], in assay [12] and in [13] was inactive. Moreover, the result in [5] was inactive. The AC50 in assay [2] was 20.5 µM (active); in assay [3] it was 29.9 µM (active); in assay [4], 29.6 µM (active).
On to `O=[N+]([O-])c1cc(C(F)(F)F)c(Cl)c([N+](=O)[O-])c1Cl`, for which the compound was classed as inactive in assay [11] and in assay [12].
For `O=[N+]([O-])O`, the compound was classed as inactive in [1], in assay [14], in assay [15], in assay [16] and in [17].
Consider `CC(C)(Cl)Cl`, for which the result in [14] and in assay [15] was inactive.
Take `C=C(Cl)CCl`: the call in assay [1] was inactive.
`C=CC(=O)OCCO`: the call in assay [18], in [19] and in assay [20] was inactive.
For the compound `Nc1ccc([N+](=O)[O-])cc1N`, the result in assay [10] was inactive.
Regarding `Oc1ccc(C2(c3ccc(O)cc3)c3ccccc3-c3ccccc32)cc1`, the compound was called inactive in assay [11]. In addition, the AC50 in assay [12] was 0.644 µM (active).
In the case of `O=c1[nH]c(Cl)c(Cl)cc1Cl`, the compound was classed as inactive in assay [13], in assay [2], in [3] and in assay [4]. Moreover, the AC50 in [5] was 20 µM (active).
As for `O=P(O)(Oc1ccccc1)Oc1ccccc1`, the compound was classed as inactive in assay [18], in assay [19], in assay [20], in assay [15], in [16] and in assay [17].
In the case of `N#Cc1cc(I)c(O)c(I)c1`, the call in assay [1], in assay [7], in assay [8] and in assay [9] was inactive.
Take `CCC(C)(C)O`: the call in assay [10] and in assay [6] was inactive.
For the compound `CCN(CC)C(=S)S`, the compound was classed as inactive in assay [10].
Same read-out and setting: next, `C=Cc1cccc(CCl)c1`: “inactive”.
Regarding `CC(C)(C)C(O)C(Oc1ccc(-c2ccccc2)cc1)n1cncn1` (centres undefined), the compound was classed as inactive in assay [13] and in [3]. For the same compound, the AC50 was 30 µM (active) in assay [2], 32 µM (active) in [4] and 30 µM (active) in assay [5].
Take `CC(C)(c1cc(Cl)c(O)c(Cl)c1)c1cc(Cl)c(O)c(Cl)c1`: the result in assay [18], in assay [19], in assay [20], in [7], in assay [8] and in assay [9] was inactive. Moreover, the result in assay [5] was inactive. For the same compound, the AC50 in [14] is 74.7 µM (active); in assay [15], 78.1 µM (active); in assay [16] it was 9.92 µM (active); in [17] it was 81.3 µM (active); in [3] it was 9.2 µM (active); in [4], 16.5 µM (active).
With `CC1(C)C(=O)NC(=O)NC1=O`, in [10], the outcome was inactive.
For the compound `CCCC=NO`, the compound was classed as inactive in assay [10], in assay [18], in [19], in assay [20], in assay [14] and in assay [15].
As to `CCCCCCCCCCCC#N`, the AC50 in assay [2] was 30.7 µM (active); in assay [4], 30.5 µM (active); in assay [5], 33.7 µM (active).
In the case of `c1ccc2c(c1)CCCC2`, the outcome in [19], in assay [20] and in [14] was inactive.
